# Test results from PubChem BioAssay AID1789 (The Scripps Research Institute Molecular Screening Center, 2009).
# Out of some 290,000 compounds screened, about 2,700 (0.93%) were called active.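 The calls were made as follows: active = inhibition above the screen-wide mean plus 3 SD, computed separately per campaign (cut at about 16% in these data); inactive = the rest.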 The entries come from a sample that favours actives as a whole.
# System: Heat shock protein HSP 90 (rabbit reticulocyte lysate; luciferase refolding)
# Experiment: inhibitors of HSP90 chaperone activity – cell lysate, luminescence, primary screen (AID 1789);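 also: 0% = DMSO wells and 100% = 60 µM geldanamycin wells; inhibitors lower the luminescence because luciferase stays unfolded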
# Settings: 3 h, at 5.6 µM, stronger effect = higher value
row,SMILES,inhibition
1,COc1cccc2c(C)c(C(=O)O)[nH]c12,30.8% (active)
2,COC(=O)c1ccccc1NC(=O)CSc1n[nH]c(-c2ccncc2)n1,-0.92% (inactive)
3,O=C(NCc1ccco1)/C(=C\c1cccc([N+](=O)[O-])c1)NC(=O)c1ccco1,-0.13% (inactive)
4,Cc1nn(CC(=O)Nc2ccc(F)cc2)c(=O)c2ccccc12,31.8% (active)
5,Cc1cccc(C(=O)N2CCCC(Nc3ccc(C(C)C)cc3)C2)n1 (centres undefined),2.58% (inactive)
6,O=C(OCc1ccc(Br)cc1)c1cccc(-c2nnc(-c3ccccc3)o2)c1,3.03% (inactive)
7,CCN(CC)CCn1c(N)c(S(=O)(=O)c2ccccc2)c2nc3ccccc3nc21,22.7% (active)
8,COc1ccc(N2C(=O)NC(NS(=O)(=O)c3ccc(Cl)cc3)(C(F)(F)F)C2=O)cc1 (centres undefined),1.44% (inactive)
9,COc1ccc(Nc2ncnc3sc(-c4ccccc4)cc23)c(OC)c1,-1.63% (inactive)
10,CCOC(=O)N1CCN(C(=O)C(=O)Nc2sc3c(c2C#N)CC(C)(C)OC3)CC1,-2.63% (inactive)
11,Cn1c(=O)c2c(nc(CN3CCOCC3)n2Cc2ccccc2)n(C)c1=O,8.36% (inactive)
12,O=[N+]([O-])/C=C/c1ccc2c(ccn2Cc2ccccc2)c1,21.8% (active)
13,Cc1c(CNCCc2ccccc2)c(C(=O)O)c(C)n1-c1ccccc1,1.5% (inactive)
14,Cc1ccc(Nc2nc(-c3sc(NC(=O)c4ccccc4)nc3C)cs2)cc1,48.7% (active)
15,Cc1ccc(N/C=C/C(=O)c2ccccc2)cc1C,-2.61% (inactive)
16,Cn1c(=O)c2c(SCC(=O)NCC3CCCO3)nc(CC(C)(C)C)nc2n(C)c1=O (centres undefined),-3.22% (inactive)
17,O=C(CN1CCN(c2ccccn2)CC1)N1CCc2ccccc21,2.52% (inactive)
18,COc1cccc(N(CC(=O)NC2CCCC2)C(=O)Cn2nnc(-c3ccc(C)o3)n2)c1,0.72% (inactive)
19,CCOc1ccc(C2NC(=S)NC3=C2CCc2ccccc23)cc1 (centres undefined),24.1% (active)
20,Cc1n[nH]c(C)c1S(=O)(=O)N1CCCC(C(=O)Nc2ccc(Br)cc2)C1 (centres undefined),-0.76% (inactive)
21,COc1ccc(OC)c(NC(=O)c2cccc(S(=O)(=O)N3CCN(C(C)=O)CC3)c2)c1,0.82% (inactive)
22,CCCCCc1ccc(-c2ccc(OCC)cc2)nc1,0.91% (inactive)
23,CCOC(=O)c1ccc(NC(=O)c2ccc(NC(=O)C3CCCO3)cc2)cc1 (centres undefined),-2.21% (inactive)
24,COc1cc(C(=O)NN(CCC#N)C2=NS(=O)(=O)c3ccccc32)cc(OC)c1OC,26.7% (active)

row,SMILES,inhibition
1,C=Cn1cc[n+](CC(=O)c2ccc(OC)c(OC)c2)c1,9.58% (inactive)
2,C/C(=N\NC(=O)Cc1ccc(Cl)cc1)c1ccccn1,1.95% (inactive)
3,O=S(=O)(Cc1cc(Cl)nc(-c2cccnc2)n1)c1ccccc1,-1.01% (inactive)
4,Cc1cc(=O)oc2c1ccc1ccccc12,-1.23% (inactive)
5,O=C(CCCc1ccccc1)NCc1ccccc1,-2.48% (inactive)
6,NC(=O)Cc1ccc2c(c1)[nH]c1ccccc12,5.37% (inactive)
7,Cc1cccc(N=C2NN=C(c3c[nH]c4ccccc34)CS2)c1,8.26% (inactive)
8,CC(=O)c1ccc(N2CCN(C(=O)CCc3ccccc3)CC2)cc1,-1.79% (inactive)
9,Cc1ccc(C(=O)CSc2ccccc2C(=O)O)cc1,23.8% (active)
10,Cc1cccc(-c2c(NC(=O)c3ccco3)oc3ccc(Cl)cc3c2=O)c1,3.25% (inactive)
11,CC(C)(C)OC(=O)c1c(N)n(CCCN2CCCC2=O)c2nc3ccccc3nc12,17.2% (active)
12,O=C(Nc1ccccc1F)c1ccc2c(c1)OCO2,4.08% (inactive)
13,O=C(Cc1ccccc1)NNS(=O)(=O)c1ccc([N+](=O)[O-])cc1,-2.29% (inactive)
14,CC(=O)Nc1ccc(-c2nc3ccccc3o2)cc1,2.88% (inactive)
15,CCCCCc1ccc(-c2cn(Cc3ccc4ccccc4c3)nn2)cc1,-4.93% (inactive)
16,O=C1CSC(c2ccccc2)N1c1nc(-c2ccc(Cl)cc2Cl)cs1 (centres undefined),-0.17% (inactive)
17,CCOC(=O)C1=C(CCc2ccccc2)NC(=O)NC1c1ccc2ccccc2c1 (centres undefined),2.66% (inactive)
18,Cc1ccc(NC(=O)C2CCCN2C(=O)OCc2ccccc2)cc1C (centres undefined),-2.49% (inactive)
19,COC(CNC(=O)c1ccc2c(c1)ncn2-c1cc(C)cc(C)c1)OC,-2.44% (inactive)
20,CCOC(=O)CSc1nc2ccc(C)cc2[nH]1,1.44% (inactive)
21,COC(=O)C1(C)CC1(c1ccccc1)c1ccccc1 (centres undefined),1.72% (inactive)
22,O=C(O)c1cccc(N=NN2CCCCCC2)c1,37.5% (active)
23,CCc1nc(SCC(=O)Nc2ccccc2OC)n[nH]1,37.9% (active)
24,COc1ccccc1NC(=O)CN(c1ccccc1OC)S(=O)(=O)c1ccccc1,0.43% (inactive)

row,SMILES,inhibition
1,COc1ccc(NC(=O)CSc2nc(C)cs2)cc1,-1.43% (inactive)
2,CCCCOc1ccc(-c2nnc(-c3ccco3)o2)cc1,-4.76% (inactive)
3,CCOC(=O)C1=C(c2ccccc2)NC(=S)NC1c1ccc(Cl)cc1 (centres undefined),2.24% (inactive)
4,CCCn1nc(NC(=O)C(C)C)c2cc3cc(OC)ccc3nc21,-7.87% (inactive)
5,Cc1cc(=O)oc2cc(OCC(=O)N3CCN(c4ccc(F)cc4)CC3)c(Cl)cc12,0.58% (inactive)
6,COc1ccc(OCc2cc(C(=O)NCC3(C)COC3)no2)c(Cl)c1,-3.93% (inactive)
7,COc1ccc(C(=O)NC2CCN(C(=S)Nc3ccccc3)CC2)cc1,3.9% (inactive)
8,COc1ccc(/C=N/Nc2ccccc2C(=O)O)cc1,24.7% (active)
9,COc1ccc(NC(=O)NCc2ccc3c(c2)OCO3)c(OC)c1,-7.38% (inactive)
10,O=C(NC1CCCC1)C(c1c(F)cccc1Cl)N(C(=O)c1csnn1)C1CC1 (centres undefined),-3.16% (inactive)
11,Cc1cc(C)nc(SCC(=O)c2ccc(Cl)cc2)n1,-0.36% (inactive)
12,COc1ccc(Cl)cc1NC(=O)c1cccc(N2C(=O)C3CC=CCC3C2=O)c1 (centres undefined),-3.52% (inactive)
13,CCOc1ccccc1NS(=O)(=O)c1c[nH]c(C(=O)OC)c1,-0.36% (inactive)
14,Cc1nc(-c2ccc(NC(=O)c3cccs3)cc2)cs1,27.1% (active)
15,O=S(=O)(c1ccccc1)c1nc(-c2ccccc2)oc1NCCCN1CCOCC1,-4.19% (inactive)
16,CN1CCN(CCNC(=O)Nc2ccccc2[N+](=O)[O-])CC1,-4.79% (inactive)
17,COc1ccc(/C=N/Nc2nc(-c3ccc(C)cc3)c(C#N)c(=O)[nH]2)cc1,-6.02% (inactive)
18,Cc1cc(C)nc(/N=C2\NC(=O)CC(C(=O)O)N2c2ccc(Cl)cc2Cl)n1 (centres undefined),3.62% (inactive)
19,CC(=O)c1ccc(S(=O)(=O)N(C)CCCC(=O)N(C)Cc2ccccc2F)cc1,0.72% (inactive)
20,O=C(O)Cc1sc(-c2ccccc2)nc1-c1cccs1,-2.42% (inactive)
21,COc1ccc(C(=O)Nc2ccccc2C(=O)N/N=C/c2ccc(O)c(OC)c2)cc1,89% (active)
22,CCOC(=O)CSc1nc(N2CCOCC2)c2c(c1C#N)CC(C(C)C)OC2 (centres undefined),0.22% (inactive)
23,COc1ccc(-c2cn(-c3ccc(OC)cc3)c(=S)[nH]2)cc1,0.9% (inactive)
24,CC(OC(=O)c1ccc2noc(-c3ccccc3)c2c1)C(N)=O (centres undefined),26.5% (active)

row,SMILES,inhibition
1,CCCCCN(C(=O)CCC(=O)OCC(=O)NCc1ccc(OC)cc1)c1c(N)n(CCCC)c(=O)[nH]c1=O,-5.78% (inactive)
2,CCOC(=O)c1c(C)[nH]c2c1-c1ccccc1C(=O)C2=O,-1.61% (inactive)
3,Cc1ccc2cc(/C=N/Nc3ccc(C(=O)O)cc3)c(Cl)nc2c1,1.97% (inactive)
4,C=CCN1CCN(C(=O)CCCc2ccccc2)CC1,39.7% (active)
5,CCOc1ncccc1C(=O)OCc1cn2cc(Cl)ccc2n1,-0.94% (inactive)
6,CSc1nnc2ccc(-c3ccc(C)cc3)nn12,-5.22% (inactive)
7,CN(C)c1ccc(-n2cccc2/C=C2/SC(=Nc3ccc(F)cc3)NC2=O)cc1,-2.27% (inactive)
8,NC(=NC(=O)c1ccccc1)N1CCOCC1,-2.45% (inactive)
9,COc1ccc(Sc2nc(-c3ccccc3)ncc2OC)cc1,-2.08% (inactive)
10,O=C(Oc1cccc(O)c1)C1CCCCC1,2.03% (inactive)
11,CC(C)Cc1nnc(NC(=O)CN2C(=O)NC3(CCCCC3)C2=O)s1,-3.19% (inactive)
12,O=C(CN1C(=O)c2ccccc2S1(=O)=O)N1CCc2ccccc21,56.6% (active)
13,Clc1ccc2nc(CSc3ccccc3)cn2c1,25.5% (active)
14,CCOc1cccc(-n2nnnc2-c2ccc(OC)cc2)c1,1.88% (inactive)
15,O=C(CC(n1cncn1)C(Cl)(Cl)Cl)c1ccc([N+](=O)[O-])cc1 (centres undefined),-0.82% (inactive)
16,Oc1c(C=Nc2cccc3nsnc23)ccc2ccccc12,36.7% (active)
17,CCc1nnc(NC(=O)CCC(=O)N2CCN(c3cc(C)ccc3C)CC2)s1,-1.11% (inactive)
18,CCc1ccc(NC(=O)NC(C)c2ccc3c(c2)OCO3)cc1 (centres undefined),1.03% (inactive)
19,O=c1c2ccccc2nc(N/N=C/c2ccccc2)n1O,-0.57% (inactive)
20,COc1cc(SC)ccc1C(=O)NCCOc1ccccc1Cl,3.08% (inactive)
21,COCCC(=O)N1CCC(Oc2ccc(C(=O)NCc3ccon3)cc2)CC1,-1.71% (inactive)
22,COc1ccc(-c2onc3ccc(C(C)=O)cc23)cc1,3.03% (inactive)
